Data published in PubChem BioAssay (NCI).
Compounds without any hit were thinned out: in the full panel of roughly 83,000, 20% have a hit.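 The test compound was applied at a single concentration to cells in 96-well plates for 48 hours, and percent growth was recorded.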 Values without a mark were called inactive. The source made the active and inactive calls. How the source made its calls: active means growth percent below 10; inactive means the rest.

Columns and labels:
Assay in all cases: NCI-60 one-dose screen, 48 h (100 = growth as untreated, 0 = no growth, -100 = all killed)
Conditions in all cases: 10 µM unless noted
DU-145 prostate = test system: DU-145 prostate
K-562 leukemia = test system: K-562 leukemia
MALME-3M melanoma = test system: MALME-3M melanoma
MDA-MB-231 breast = test system: MDA-MB-231 breast
RXF 393 renal = test system: RXF 393 renal
SF-268 CNS = test system: SF-268 CNS
SF-295 CNS = test system: SF-295 CNS
SF-539 CNS = test system: SF-539 CNS
UACC-257 melanoma = test system: UACC-257 melanoma
HCT-15 colon = test system: HCT-15 colon
HT29 colon = test system: HT29 colon
SNB-75 CNS = test system: SNB-75 CNS
SNB-19 CNS = test system: SNB-19 CNS
U251 CNS = test system: U251 CNS
SK-MEL-5 melanoma = test system: SK-MEL-5 melanoma
UACC-62 melanoma = test system: UACC-62 melanoma
LOX IMVI melanoma = test system: LOX IMVI melanoma
SK-MEL-28 melanoma = test system: SK-MEL-28 melanoma
PC-3 prostate = test system: PC-3 prostate

| Compound | growth (DU-145 prostate) | growth (K-562 leukemia) | growth (MALME-3M melanoma) | growth (MDA-MB-231 breast) | growth (RXF 393 renal) | growth (SF-268 CNS) | growth (SF-295 CNS) | growth (SF-539 CNS) | growth (UACC-257 melanoma) | growth (HCT-15 colon) | growth (HT29 colon) | growth (SNB-75 CNS) | growth (SNB-19 CNS) | growth (U251 CNS) | growth (SK-MEL-5 melanoma) | growth (UACC-62 melanoma) | growth (LOX IMVI melanoma) | growth (SK-MEL-28 melanoma) | growth (PC-3 prostate) |
| --- | --- | --- | --- | --- | --- | --- | --- | --- | --- | --- | --- | --- | --- | --- | --- | --- | --- | --- | --- |
| c1nc(N2CCOCC2)c2[nH]ccc2n1 | 106% | 92.7% | 109% | 107% | 117% | 102% | 112% | 111% | 105% | 105% | 96% | 97.6% | 107% | 100% | 111% | 103% | 99.8% | 106% |  |
| Cn1cc(-c2nnc(-c3ccccc3)s2)c2cc(Br)cnc21 | 92.6% | 70.7% | 69.9% | 39.3% | 102% | 91.7% | 95.5% | 78.9% | 100% | 77.6% | 95% | 29.9% | 87.9% | 92% | 74.1% | 69.5% | 83.3% | 97.6% | 84.9% |
| Clc1ccccc1/C=N\Nc1ccccn1 | 105% | 94.8% | 110% | 83.3% | 107% | 96.3% | 95.7% | 98.5% | 105% | 77.6% | 94.3% | 74.8% | 90.6% | 95.4% | 89.2% | 85.3% | 93% | 99.2% | 104% |
| COc1cc2c(cc1OC(C)=O)C(=O)CCCC2 | 128% | 186% | 93.3% | 112% | 94.2% | 107% | 107% | 90.9% | 86.7% | 83% | 96.5% | 54.2% | 109% | 94.4% | 90.1% | 105% | 95.6% | 95.2% | 87.5% |
| CCOC(=O)C(c1ccccc1)N1C(=O)c2ccccc2C1=O (centres undefined) | 107% | 114% | 94.9% | 103% | 105% | 99.7% | 100% | 97.9% | 91.9% | 97.3% | 102% | 91.1% |  | 93.8% | 100% | 95% | 91.4% | 99.2% | 98.4% |
| CC(C)(C)c1cc(C(=O)Nc2cc3ccccc3cc2C(=O)NCCN)cc(C(C)(C)C)c1 | -96.9% (active) | -76.9% (active) | -38.1% (active) | -79.9% (active) | -90.4% (active) | -80.7% (active) | -85.5% (active) | -68.8% (active) | -36.1% (active) | -83.4% (active) | -79.6% (active) | -92.2% (active) | -69% (active) | -85.4% (active) | -39.7% (active) | -69.4% (active) | -89.9% (active) | -80.9% (active) | -93% (active) |
| Nc1cc(N)c(N=Nc2ccc(S(=O)(=O)O)cc2)cc1N=Nc1ccc(-c2ccc(N=Nc3ccc(O)c(C(=O)O)c3)cc2)cc1 | 111% | 108% | 93.2% | 100% | 124% | 104% | 103% | 100% | 101% | 103% | 103% | 98.9% | 95.6% | 101% | 101% | 94.6% | 100% | 106% | 98.2% |
| COc1ccc(C2=C(c3cn(C)c4ccccc34)C(=O)OC2)cc1OC | 48.7% | 18% | 35.4% | 49.8% | -7.01% (active) | 52.1% | 23% | -12.2% (active) | 79.7% | 23.7% | 6.9% (active) | -29.3% (active) | 38.3% | 35.1% | 16.4% | 26.8% | 49.6% | 69.9% | 21.3% |
| O=C1CC(c2ccccc2)Cc2nc3ccc(Br)cc3cc21 (centres undefined) | -3.21% (active) | 6.14% (active) | 38.8% | 13.2% | 28.4% | 46.7% | 17.2% | 1.6% (active) | 69.2% | 16% | 2.2% (active) | 36.6% | 27.4% | 18.1% | 2.1% (active) | 36.2% | 31.5% | 56.7% | 32% |
| Cc1nc(-c2ccccc2)sc1CC#N | 116% | 94.2% | 128% | 116% | 118% | 106% | 101% | 111% | 123% | 102% | 105% | 113% | 103% | 100% | 107% | 106% | 102% | 120% | 108% |
| O=C(N[C@@H]1CCCc2ccccc21)[C@H](CCC(=O)N1CCN(C2CCCCC2)CC1)N1C(=O)[C@@H](N2C(=O)OC[C@@H]2c2ccccc2)[C@H]1/C=C/c1ccccc1 | 57.9% | 14.6% | -41.1% (active) | 16.4% | 23% | 15.8% | 30.3% | 4.65% (active) | 10.7% | 12.1% | -14.2% (active) | 65.7% | 39.2% | 30.6% | -93.2% (active) | 51% | -40.5% (active) | 24.8% | 12.1% |
| CCOC(=O)COc1c(C)cc(SSc2cc(C)c(OCC(=O)OCC)c(C)c2)cc1C | 108% | 96.2% | 110% | 107% | 126% | 99% | 105% | 112% | 80.8% | 88.8% | 97.8% | 87.9% | 109% | 75.4% | 94.6% | 87.3% | 103% | 100% | 65.2% |
| CC(C)(C)c1cc(C(=O)N2CCC(C(=O)NCCN)CC2)cc(C(C)(C)C)c1 | 116% | 103% | 95% | 90.9% | 98.5% | 97.8% | 101% | 98.4% | 81% | 103% | 80.5% | 79.4% | 88% | 88.2% | 95.4% | 89.3% | 99.6% | 101% | 92.5% |
| COc1cc2c(=O)[nH]c3cc([N+](=O)[O-])ccc3c2cc1[N+](=O)[O-] | 73.4% | 49.2% | 50.3% | 56% | 72.2% | 63.7% | 47.9% | 45% | 41.7% | 46% | 30.6% | 36.5% | 58.3% | 37.8% | 41.3% | 41.4% | 36.7% | 78.5% | 55.2% |
| CC(C)c1ccc(C(=O)Nc2nc3ccc(O)cc3s2)cc1 | 42.1% | -1.97% (active) | 26.3% | 73% | 67.3% | 51.5% | -36.4% (active) | -21.9% (active) | 25.9% | 7.82% (active) | 30.4% | 63.7% | 53.8% | 58.4% | -6.4% (active) | 10.8% | -25.9% (active) | 26.5% |  |
| O=C1COCCN1c1ccc(NCc2cn(Cc3ccccc3)c3ccccc23)cc1 | 102% | 57.3% | 95.9% | 86.7% | 46.8% | 91.9% | 61.7% | 91.8% | 75.4% | 90.7% | 109% | 81.7% | 93.2% | 86.8% | 91.5% | 21.6% | 92% | 102% |  |
| Cc1ncc(C(=O)Nc2ccc(CN3CCN(C)CC3)c(C(F)(F)F)c2)cc1C#Cc1c(N)ncc2ccc(C#N)cc12 | 27.7% | 4.11% (active) | -34.3% (active) | -12.5% (active) | -45% (active) | 42.1% | 74.4% | 48.4% | -1.39% (active) | 28% | 11.9% | 56.4% | 77.5% | 68.5% | 16.2% | 22.5% | -62.4% (active) | 23.7% | 48.7% |
